Screening results (PubChem BioAssay)
Rows were chosen to be rich in hits. Some 19% of all compounds tested hit in one or more screens of this group.
HT1080-NT tox: qHTS for induction of synthetic lethality in tumor cells producing 2HG: qHTS for the HT-1080-NT fibrosarcoma cell line; Potency, µM (titrated, usually from 46.1 µM), hits mostly cytotoxic; hit rate 1.6% among 360,000; HT-1080-NT fibrosarcoma viability, CellTiter-Glo ATP luminescence, 48 h; AID 686970, 2013;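 further: NT is the 2HG producing partner of a matched IDH1 knockdown line; nearly all actives have a fitted effect of over 55% in size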
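HT-1080-NT; 750 cells/well; 5% FBS RPMI; 48 h compound, 37 degrees C; CellTiter-Glo luminescence; curve fitting and curve-class assignment.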
KB-3-1 tox: qHTS assay for MDR1-selective chemotherapeutics: Primary screen using the parental adenocarcinoma cell KB-3-1; KB-3-1 viability, CellTiter-Glo ATP luminescence, 72 h; Potency, µM (highest dose often 46.1 µM), most hits filed as cytotoxic; hit rate 1.4% among 400,000; further: nearly all actives have a fitted effect of over 60% in size
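Cytotoxicity measured as CellTiter-Glo luminescence after 72 h at 37 C. Compound titrations were pinned onto drug-naive KB-3-1 parental adenocarcinoma cells grown in DMEM with 10% FBS, and normalized data fitted to concentration-response curves.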
HT1080 IDH1KD tx: qHTS for induction of synthetic lethality in tumor cells producing 2HG: qHTS for the HT-1080-IDH1KD cell line. HT-1080 IDH1 knockdown viability, ATP luminescence, 48 h. Potency, µM (titrated, usually from 46.1 µM), most hits filed as cytotoxic. hit rate 2% among 360,000
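Using the IDH1-knockdown HT-1080 line run in the same batch and compound series as the NT line, viability after 48 h at 37 °C was determined by CellTiter-Glo luminescence and expressed as % activity.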
DT40 TDP1 no CPT: qHTS for Inhibitors of human tyrosyl-DNA phosphodiesterase 1 (TDP1): qHTS in cells in absence of CPT; DT40 Tdp1-/- hTDP1 cells, no CPT, ATP luminescence, 48 h; Potency, µM (highest dose often 46.2 µM), most hits filed as inhibitors; hit rate 15% among 420,000; further: nearly all actives have a fitted effect of over 55% in size
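Readout: luminescence from CellTiter-Glo after 30 min in the dark at RT. Cells: DT40 Tdp1-/- with stable hTDP1, 400/well. Exposure: compounds alone, ≥48 hr, 37 °C.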
KB-V1 cytotox: qHTS assay for MDR1-selective chemotherapeutics: Primary screen using the drug-selected MDR subline cells KB-V1. KB-V1 MDR cells viability, CellTiter-Glo, 72 h. Potency, µM (titrated, usually from 46.1 µM), hits mostly cytotoxic. hit rate 3.4% among 400,000; further: nearly all actives have a fitted effect of over 60% in size
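Cytotoxicity via CellTiter-Glo luminescence after 72 h compound exposure at 37 degrees C. Cells: drug-selected KB-V1 line, DMEM phenol-red free plus 10% FBS. Compounds tested at multiple concentrations; normalized data fitted to concentration-effect curves.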
TDP1 cell CPT: qHTS for Inhibitors of human tyrosyl-DNA phosphodiesterase 1 (TDP1): qHTS in cells in presence of CPT; chicken DT40 Tdp1-/-;hTDP1 cells + 20 nM CPT, ATP luminescence, 48 h; Potency, µM (doses to about 46.2 µM), hits mostly inhibitors; hit rate 12% among 420,000; AID 686979, 2013; further: nearly all actives have a fitted effect of over 55% in size
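Chicken DT40 Tdp1-/- cells complemented with human TDP1, 400 cells/well, exposed to compounds plus 20 nM camptothecin for at least 48 h at 37 C; viability read as ATP content by CellTiter-Glo luminescence.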
Hits are given with their value. The call rests on the fitted dose curve; in most records, active means well fitted curve in the direction sought with a large enough effect; inconclusive means small, poorly fitted or top-dose-only effect, or another doubt; inactive means no such curve, though single readings can be large; an effect the other way counts as inactive or inconclusive.

What do the screens show for `Cc1ccc(NC(=O)c2ncn(CCCNCC3CCCCC3)n2)cc1C`?
HT1080-NT tox: inconclusive; KB-3-1 tox: inactive; HT1080 IDH1KD tx: inconclusive; DT40 TDP1 no CPT: 21µM; KB-V1 cytotox: inactive; TDP1 cell CPT: inconclusive

How did O=C(Nc1ccc([N+](=O)[O-])cc1)c1nc[nH]c1C(=O)NC1CCCCC1 do in these assays?
HT1080-NT tox: inactive; KB-3-1 tox: inconclusive; HT1080 IDH1KD tx: inactive; DT40 TDP1 no CPT: inconclusive; KB-V1 cytotox: inactive; TDP1 cell CPT: inconclusive

What do the screens show for `CCC1(C)SC(N)=NN1C(C)=O` (stereo unspecified)?
HT1080-NT tox: inactive; KB-3-1 tox: inactive; HT1080 IDH1KD tx: inactive; DT40 TDP1 no CPT: inactive; KB-V1 cytotox: inactive; TDP1 cell CPT: inactive

How did COCC(=O)N1CCC2(CC1)CCN(C(=O)NC(C)C)CC2 do in these assays?
DT40 TDP1 no CPT: inactive; TDP1 cell CPT: inactive

Results for COc1ccc(-c2cc(C(=O)Nc3c(C)n(C)n(-c4ccccc4)c3=O)c3ccccc3n2)cc1OC ?
HT1080-NT tox: inconclusive; KB-3-1 tox: inactive; HT1080 IDH1KD tx: inactive; DT40 TDP1 no CPT: 14.6µM; KB-V1 cytotox: inconclusive; TDP1 cell CPT: inconclusive

How did CSc1nnc(C)c(/C=C/NOCc2ccc(Cl)cc2)n1 do in these assays?
HT1080-NT tox: inactive; KB-3-1 tox: inactive; HT1080 IDH1KD tx: inactive; DT40 TDP1 no CPT: inactive; KB-V1 cytotox: inactive; TDP1 cell CPT: inactive

Results for Cc1ccc(S(=O)(=O)N2CCN(CCOc3c(Cl)cccc3Cl)CC2)cc1C ?
HT1080-NT tox: inactive; KB-3-1 tox: inactive; HT1080 IDH1KD tx: inactive; DT40 TDP1 no CPT: inconclusive; KB-V1 cytotox: inactive; TDP1 cell CPT: 21µM

What do the screens show for `O=C(c1ccc(CS(=O)(=O)c2ccc(Br)cc2)o1)N1CCN(c2ccc(F)cc2)CC1`?
HT1080-NT tox: inactive; KB-3-1 tox: inconclusive; HT1080 IDH1KD tx: inactive; DT40 TDP1 no CPT: 23µM; KB-V1 cytotox: inactive; TDP1 cell CPT: inconclusive

Results for O=C(Nc1nnc([C@@H]2C[C@H](O)[C@@H](CO)O2)s1)Nc1ccccc1Oc1ccccc1 ?
HT1080-NT tox: inactive; KB-3-1 tox: inactive; HT1080 IDH1KD tx: inactive; DT40 TDP1 no CPT: inconclusive; KB-V1 cytotox: inactive; TDP1 cell CPT: inconclusive

Results for Cc1cc(C)cc(NC(=O)CSc2nc3ccncc3[nH]2)c1 ?
HT1080-NT tox: inactive; KB-3-1 tox: inactive; HT1080 IDH1KD tx: inactive; DT40 TDP1 no CPT: 16µM; KB-V1 cytotox: inactive; TDP1 cell CPT: 6.5µM

Results for COc1ccc(OC)c(Nc2cc3ccccc3c(=O)[nH]2)c1 ?
HT1080-NT tox: inconclusive; KB-3-1 tox: 4.11µM; HT1080 IDH1KD tx: 18.4µM; DT40 TDP1 no CPT: 1.84µM; KB-V1 cytotox: 23.1µM; TDP1 cell CPT: 1.3µM

What do the screens show for `Nc1c(CNCc2nnn(Cc3ccccc3)c2N)nnn1Cc1ccccc1`?
HT1080-NT tox: inactive; KB-3-1 tox: inactive; HT1080 IDH1KD tx: inactive; DT40 TDP1 no CPT: inconclusive; KB-V1 cytotox: inactive; TDP1 cell CPT: inconclusive

How did CSc1ccccc1OCc1cc(C(=O)N2CCc3[nH]cnc3C2c2ccccn2)no1 (stereo unspecified) do in these assays?
HT1080-NT tox: inactive; HT1080 IDH1KD tx: inactive; DT40 TDP1 no CPT: 2.91µM; TDP1 cell CPT: inactive
